Source: PubChem BioAssay (National Center for Advancing Translational Sciences (NCATS))
KDM4E inh = JMJD2E (human) inhibition; B2RXH2; actives 1.6% (n = 230,000); Potency, µM (series often up to 57.1 µM), inactives show top-dose activity change, negative = inhibition, actives largely listed as inhibitors; AID 2147; JMJD2E catalytic domain, FDH-coupled NADH fluorescence (FDH is formaldehyde dehydrogenase);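 note: 0% = wells with enzyme and -100% = buffer wells without enzyme; nearly all actives have a fitted effect of over 50% in size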
KAT2A inh = inhibitors of human GCN5L2 histone acetyltransferase; actives 0.21% (n = 390,000); Potency, µM (series often up to 58.9 µM), without a hit: at the top dose activity change, negative = inhibition, hits mostly inhibitors; GCN5L2 HAT assay, ThioGlo1 CoA-SH fluorescence; Q92830; note: % is set by controls: 0 for no effect and ±100 for the full control effect
Target sequence (Q92830 whole entry, looked up): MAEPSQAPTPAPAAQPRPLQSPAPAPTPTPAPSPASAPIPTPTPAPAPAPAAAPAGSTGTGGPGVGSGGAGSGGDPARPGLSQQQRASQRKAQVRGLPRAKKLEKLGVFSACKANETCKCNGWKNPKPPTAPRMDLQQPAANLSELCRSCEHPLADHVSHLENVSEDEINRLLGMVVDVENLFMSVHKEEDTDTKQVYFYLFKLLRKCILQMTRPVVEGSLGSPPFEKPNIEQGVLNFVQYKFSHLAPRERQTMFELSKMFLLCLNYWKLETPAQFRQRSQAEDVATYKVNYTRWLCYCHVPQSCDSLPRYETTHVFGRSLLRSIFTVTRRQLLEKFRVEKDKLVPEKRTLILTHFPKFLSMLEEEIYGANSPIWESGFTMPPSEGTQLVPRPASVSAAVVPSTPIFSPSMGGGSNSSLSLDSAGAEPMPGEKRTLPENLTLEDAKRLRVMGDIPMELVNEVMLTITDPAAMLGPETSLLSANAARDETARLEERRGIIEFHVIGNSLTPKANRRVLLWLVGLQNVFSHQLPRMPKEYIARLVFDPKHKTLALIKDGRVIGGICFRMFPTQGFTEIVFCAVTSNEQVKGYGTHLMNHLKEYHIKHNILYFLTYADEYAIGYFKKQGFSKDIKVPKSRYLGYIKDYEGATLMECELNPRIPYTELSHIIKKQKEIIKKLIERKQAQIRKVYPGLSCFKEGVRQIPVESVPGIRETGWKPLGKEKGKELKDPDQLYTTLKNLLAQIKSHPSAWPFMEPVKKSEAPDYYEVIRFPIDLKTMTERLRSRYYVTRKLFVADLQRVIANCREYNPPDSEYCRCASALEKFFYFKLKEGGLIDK
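Preincubate 20nM GCN5L2 with compound 15 min, RT → add 50uM ThioGlo1 + 75uM H3(1-25) + 70uM acetyl-CoA → read fluorescence 0 and 20 min. Primary qHTS; fluorescent artifacts likely.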
IMPase Li cell = membrane-permeable IMPase blocker, potentiated with lithium | CHO-M1 cells, IP1 TR-FRET (IP-One), carbachol + lithium | Potency, µM (highest dose often 59.4 µM), for the others: at the top dose activity, negative = IMPase inhibition, most hits filed as inhibitors | actives 0.35% (n = 210,000) | AID 1457;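 note: IP1 builds up when IMPase is blocked and the TR-FRET signal falls; plate controls were basal vehicle for no effect and high inhibitor control for full effect; nearly all actives have a fitted effect of over 50% in size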
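Steps: plate 2000 CHO-M1 cells per well and culture 16–30 h; add compound and lithium; incubate 30 min, 37C; add d2-IP1 tracer and Eu cryptate anti-IP1 antibody in lysis buffer; read after 10 min at room temperature.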
Sfp PPTase inh = Sfp phosphopantetheinyl transferase inhibition; Biochemical Sfp PPTase activity, qHTS; Potency, µM, for inactives: largest response in the series, negative = inhibition, actives largely listed as inhibitors; actives 3.5% (n = 310,000);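 note: the enzyme is Sfp with the accession as filed and its product quenches rhodamine fluorescence; 0% = enzyme reaction without inhibitor and -100% = no enzyme wells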
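Sfp 15 nM + cpd, 15 min RT; start w/ rhodamine-CoA 5 uM, BHQ-2-YbbR 12.5 uM (final); 50 mM Hepes pH 7.6, 10 mM MgCl2, 0.01% NP-40, 0.01% BSA; read 525/598 nm at 0 and 30 min.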
Epigenetic derep = epigenetic control regulation, reporter derepression. murine LDR cells, GFP reporter derepression, 30 h. Potency, µM (doses to about 53.9 µM), inactives show at the top dose GFP activation, hits mostly activators. actives 0.2% (n = 280,000). AID 1865; note: % of control where 0% means no effect; nearly all actives have a fitted effect of over 60% in size
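Murine LDR cells bearing a silenced CMV-driven GFP reporter were exposed to compound for 30 h at 37 C. After PBS washes, GFP-positive cells (20-120 um objects) counted by laser-scanning microplate cytometry.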
NPSR antagonist = neuropeptide S receptor (human) antagonism, cAMP | Potency, µM (series often up to 38.3 µM), without a hit: at the top dose activity change, negative = inhibition, hits mostly inhibitors | CHO-NPSR cells, cAMP TR-FRET, antagonist mode | Q6W5P4 | actives 1% (n = 220,000) | AID 1461; note: % is set by controls: 0 for no effect and ±100 for the full control effect; nearly all actives have a fitted effect of over 50% in size
* hit, by the source's call; ? = inconclusive; . = not tested or not shown; ! = not confirmed by another sample; [ ] = remark or other dose. This is a sample that favours compounds with a hit; in the whole collection about 3.6% have one here. Unless noted, calls come from the whole dose curve; as a rule, active = well fitted curve in the direction sought with a large enough effect; inconclusive = small, poorly fitted or top-dose-only effect, or another doubt; inactive = no such curve, though single readings can be large; an effect the other way counts as inactive or inconclusive. Potency is the fitted concentration of half-maximal effect.

SMILES	KDM4E inh	KAT2A inh	IMPase Li cell	Sfp PPTase inh	Epigenetic derep	NPSR antagonist
CCOc1cc(/C=C(\C#N)C(=O)Nc2ccc(C)cc2)ccc1OCc1cc(=O)n2nc(CC)sc2n1	.	-0.2%	.	.	-0.4%	.
CCOc1ccc(Nc2nc(-c3cccc(Cl)c3)c3c(n2)-c2ccccc2OC3)cc1	.	-5.7%	.	.	11.0%	.
C[C@@H]1O[C@@H](O)[C@@H](O)[C@H](O)[C@H]1O	.	.	-3.5%	.	.	.
CCOC(=O)Oc1c(OC)cc(C(=O)O[C@@H]2C[C@@H]3CN4CCc5c([nH]c6cc(OC)ccc56)[C@H]4C[C@@H]3[C@H](C(=O)OC)[C@H]2OC)cc1OC	.	-11.5%	.	.	.	.
CC(C)S(=O)(=O)C1=NSC2=NC(=O)/C(=C\c3ccc(-c4cccc(C(=O)O)c4)o3)C(=N)N21	0.0%	0.7%	0.3%	14.1µM*	-1.5%	-2.3%
c1cc(CN2CCCNCCNCCCNCC2)ccc1CN1CCCNCCNCCCNCC1	.	37.2%	.	-4.0%	.	.
O=C(COc1ncnc2c(Cl)cc(Cl)cc12)NC1CCCCCC1	-0.4%	4.9%	22.4µM*	-3.8%	-1.7%	4.3%[46.1 µM]
COc1ccc(Br)cc1CNC(=O)Cn1ncn2nc(-c3cccs3)cc2c1=O	.	-2.0%	.	.	-3.5%	.
Cc1ccccc1NC(=O)CSc1nnc(-c2ccco2)n1N	.	-3.8%	.	.	.	.
COc1ccccc1C(=O)Nc1ccc(C(=O)OCc2cc(=O)n3ccsc3n2)cc1	.	2.5%	.	.	-5.4%	.
CCCn1c(-c2ccc(F)cc2)nc2c(N3CCN(C)CC3)nc(C)nc21	?	.	-1.4%	9.5%	2.8%	.
CC1C/C(=N\NC(=O)c2ccc([N+](=O)[O-])cc2)CC(C)(C)C1 (stereo unspecified)	56.6%	2.7%	.	79.4µM*	2.1%	17.7%
COC(=O)c1ccc(/C=N/Nc2nc(-c3ccc(C)cc3)cs2)cc1	-19.8%	-0.7%	-2.4%	-26.7%	1.0%	15.2%
CCCCCc1cc(=O)oc2c(C(CCN3CCCC3)c3ccc4c(c3)OCO4)c(OC)cc(OC)c12 (stereo unspecified)	.	.	.	39.8µM*	.	.
Cc1cc2c(=O)n(Cc3ccco3)c(SCC(=O)c3ccc(Cl)s3)nc2s1	?	-8.1%	17.0%[38.3 µM]	17.8µM*	16.1%	?
O=C1CC2(CCCC2)CC(=O)N1CCNC[C@H]1COc2ccccc2O1	2.8%	11.6%[0.501 µM]	1.9%	-3.6%	1.0%	.
CCOC(=O)c1sc(=S)n(-c2cc(F)ccc2F)c1N	8.6%	-12.8%	-8.6%[38.3 µM]	56.2µM*	-2.9%	7.0%[46.1 µM]
CCOCC	.	?	.	3.6%	.	.
CCOC(=O)N1CCN(C(=O)c2ccc3c(=O)n(Cc4ccc(Cl)cc4)c(=S)[nH]c3c2)CC1	4.3%	-0.4%	7.0%[38.3 µM]	3.8%	1.0%	?
O=C(O)C(c1ccccc1)N1C(=O)/C(=C\c2ccc(-c3ccc(Br)cc3)o2)SC1=S (stereo unspecified)	.	?	.	-23.3%	.	.
Cn1c(=O)c2c(ncn2CCSS(=O)(=O)O)n(C)c1=O	.	.	-4.3%	.	.	.
Cc1ccc(NC(=O)/C(C#N)=C\c2ccc(-c3ccc(Cl)cc3)o2)c(C)c1	.	3.1%	.	.	3.55µM*	.
Cc1cc(C)nc(SCc2csc(N)n2)n1	7.7%	-0.4%	.	35.5µM*	-1.7%	13.4%[46.1 µM]
COCCNC(=O)C(=O)NNC(=O)c1ccccc1OC	2.6%	-1.5%	-4.7%	79.4µM*	0.0%	-19.2%
COc1cc(Cl)ccc1NC(=S)N(CCCN1CCOCC1)Cc1cn(C)c2ccccc12	-1.5%	-0.9%	6.1%	11.2µM*	-1.0%	-24.1%
N#CC1=C(Nc2ccccc2Cl)SC(c2ccccc2O)NC1=O (stereo unspecified)	?	-11.7%	.	12.6µM*	14.1%	-8.5%
COCCN(C)Cc1cn(-c2ccc(F)cc2F)nc1-c1ccccc1C	0.3%	2.4%	18.7%	89.1µM*	-1.1%	29.2%
Cn1c(=O)c(-c2ccc(Cl)cc2)nc2cnc(N3CCOCC3)nc21	.	-2.9%	-10.5%	7.8%	.	.
